Results taken from PubChem BioAssay (EPA / NIEHS).
Records with an inconclusive call do not appear. The source made the active and inactive calls. Rule for the calls: active = hit-call score of the fitted dose curve at least 0.9, where 1 is the maximum; inconclusive = response in the unintended direction; inactive = score below 0.9.

Biological target: Oxysterols receptor LXR-beta (Homo sapiens) (UniProt P55055)
Assay: ATG_LXRb_TRANS: Attagene TRANS-FACTORIAL HepG2 Assay for human Liver X Receptor beta (LXRb) (AID 2282981)
Conditions: HepG2 Attagene TRANS GAL4-LXRb reporter, mRNA
Description: ATG_TRANS is a cell-based, multiplexed-readout assay that uses HepG2, a human liver cell line, with measurements taken at 24 hours after chemical dosing in a 24-well plate.ATG_LXRb_TRANS is one of 30 assay component(s) measured or calculated from the ATG_TRANS assay. It is designed to make measurements of mRNA induction, a form of inducible reporter, as detected with fluorescence intensity signals by Reverse transcription polymerase chain reaction (RT-PCR) and Capillary electrophoresis technology.Data from the assay component ATG_LXRb_TRANS was analyzed into 1 assay endpoint. This assay endpoint, ATG_LXRb_TRANS, was analyzed in the positive analysis fitting direction relative to DMSO as the negative control and baseline of activity. Using a type of inducible reporter, measures of mRNA for gain-of-signal activity can be used to understand the reporter gene at the transcription factor-level as they relate to the gene NR1H2. Furthermore, this assay endpoint can be referred to as a primary readout, because this assay has produced multiple assay endpoints where this one serves a reporter gene function. To generalize the intended target to other relatable targets, this assay endpoint is annotated to the nuclear receptor intended target family, where the subfamily is non-steroidal.
Human liver HepG2 cells are transiently transfected with multiple reporter transcription units (MRTUs) in 6-well plates using FuGene 6 reagent (Roche; 3 ml FuGene/1 mg DNA). The MRTU constructs are regulated by a cis-regulating element (promoter). […] A major difference between the CIS and TRANS system is that in CIS activities of endogenous TFs are measured, whereas the TRANS assay evaluates changes in activities of exogenous, chimeric NR-Gal4 proteins. […] At the end of 24 hour incubation, total RNA was isolated using TriZol reagent (Invitrogen). The isolated RNA is then reverse-transcribed using oligo(dT) primer and Mo-MLV reverse transcriptase (Invitrogen) with DNAse I (Ambion) treatment for 30 min. The one-tenth of the produced cDNA was amplified by PCR using Taq DNA polymerase (Invitrogen) and two reporter sequence-specific primers. The PCR products were fluorescently labeled by primer extension with 6-arboxyfluorescein (6-FAM) 5'-labeled reporter sequence-specific primer (2 min at 95 C, 20 s at 68 C and 10 min at 72 C) and these products were digested with 5U of HpaI (New England Biolabs) for 2h at 37 C. The fragments were purified using Qiaquick PCR columns (Qiagen), analyzed on an ABI 3130xL genetic analyzer (Applied Biosystems) with peak positions identified by using a set of X-rhodamine (ROX)-labeled MapMarker1000 molecular weight standards (BioVentures). The raw capillary electrophoresis data was processed using Attagraph software (Attagene).

Chain of Oxysterols receptor LXR-beta (Homo sapiens) (P55055 whole entry, looked up): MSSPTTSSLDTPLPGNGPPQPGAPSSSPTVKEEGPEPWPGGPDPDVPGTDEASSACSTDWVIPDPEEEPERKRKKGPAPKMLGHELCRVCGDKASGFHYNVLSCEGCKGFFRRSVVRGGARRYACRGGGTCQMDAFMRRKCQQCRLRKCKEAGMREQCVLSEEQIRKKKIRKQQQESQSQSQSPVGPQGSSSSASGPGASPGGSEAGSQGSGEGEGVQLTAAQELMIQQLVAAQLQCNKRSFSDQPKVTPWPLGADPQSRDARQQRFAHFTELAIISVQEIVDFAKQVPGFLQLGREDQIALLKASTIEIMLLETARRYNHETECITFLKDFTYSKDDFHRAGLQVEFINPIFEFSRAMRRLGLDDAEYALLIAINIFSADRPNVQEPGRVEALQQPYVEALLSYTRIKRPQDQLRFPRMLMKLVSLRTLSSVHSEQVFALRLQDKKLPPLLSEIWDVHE

Structure (SMILES)	outcome	AC50
CCCCCCCCCCCCCCCCCC(=O)OCC(CC)CCCC (stereo not given)	inactive	
CCOC(=O)c1ccccc1OC	inactive	
OCCCCCO	inactive	
CCCC(=O)c1cc(O)c(O)cc1O	inactive	
CC(C)(C)NC(N)=O	inactive	
CC(C)(CO)[N+](=O)[O-]	inactive	
CC(C)C(C)(C)C(C)(C)C(C)(C)S	inactive	
CC(C)=CCO	inactive	
C=CC(=O)OCCn1c(=O)n(CCOC(=O)C=C)c(=O)n(CCOC(=O)C=C)c1=O	inactive	
CC(C)(Oc1ccc(CCNC(=O)c2ccc(Cl)cc2)cc1)C(=O)O	inactive	
CC(CC(C)(C)C)CC(C)(C)CC(C)(C)C (stereo not given)	inactive	
C=CCOc1nc(OCC=C)nc(OCC=C)n1	inactive	
CCCCCCCCC	inactive	
C=C[C@@H](C)CCC=C(C)C	inactive	
CC1CCC(C(C)CS)CC1S (stereo not given)	inactive	
COCCOCCOCCOCCOCCO	inactive	
C=C(C)C(=O)O[C@H]1C[C@@H]2CC[C@@]1(C)C2(C)C	inactive	
Clc1ccc2c(c1)C(N1CCNCC1)=Nc1ccccc1O2	inactive	
CC1(C)[C@H](C(=O)OCc2cccc(Oc3ccccc3)c2)[C@@H]1C=C(Cl)Cl	inactive	
COCCCOc1ccnc(CS(=O)c2nc3ccccc3[nH]2)c1C (stereo not given)		27.9 µM (active)

Structure (SMILES)	outcome	AC50
CC(C#N)(CCC(=O)O)N=NC(C)(C#N)CCC(=O)O (stereo not given)	inactive	
CC(C)(N)CO	inactive	
Nc1cc(N)cc(C(=O)O)c1	inactive	
CC(O)C(C)O (stereo not given)	inactive	
C[C@H]1C[C@@H]2[C@H]([C@@H](O)C[C@@]3(C)[C@H]2CC[C@]3(O)C(=O)CO)[C@@]2(C)C=CC(=O)C=C12	inactive	
OC[C@H]1O[C@H](O[C@]2(CCl)O[C@H](CCl)[C@@H](O)[C@@H]2O)[C@H](O)[C@@H](O)[C@H]1Cl	inactive	
Cc1ccc2ccccc2n1	inactive	
O=C(O)CCCCC1CCSS1 (stereo not given)	inactive	
COC(C)CCO (stereo not given)	inactive	
Cc1ccc(C=O)cc1	inactive	
O=C(O)c1snc(Cl)c1Cl	inactive	
c1ccc(CCCc2ccccn2)cc1	inactive	
C=C(C)C(=O)NCCCN(C)C	inactive	
CC(C)=CCC/C(C)=C/COC=O	inactive	
C[C@H]1C[C@H]2[C@@H]3CCC4=CC(=O)C=C[C@]4(C)[C@@]3(F)[C@@H](O)C[C@]2(C)[C@@]1(O)C(=O)COP(=O)(O)O	inactive	
C=COCCOCCOCCOC=C	inactive	
CCCCNC(=O)NS(=O)(=O)c1ccc(N)cc1	inactive	
C[C@]12CC[C@H]3[C@@H](CCC4=CC(=O)CC[C@@]43C)[C@@H]1CC[C@@H]2C(=O)CO	inactive	
C[Si](O[Si](C)(C)C)O[Si](C)(C)C	inactive	
C=CC(C)(CCC=C(C)C)OC=O (stereo not given)	inactive	
